From PubChem BioAssay AID1159580 (chemical genetic matrix, 2015)
Several values for one entry are separate records, joined by “and”; a condition that tells them apart may be missing. Equal values may be shown once. In all, about 5,500 compounds went through this assay and about 2,000 (36%) were called active. Inconclusive results (about 18%) are left out. Rule as the data show it: active = normalized growth mostly below about 0.91 (no sharp cut-off); inconclusive = no clear call, values can overlap the other calls; inactive = mostly above about 0.92. The list shows a part of the results.

Experiment: chemical genetic growth profiling, strain panel (AID 1159580);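 also: tested at 20 µM; growth read once vehicle control cultures reached saturation at 30 °C; 1 = growth at the plate median or of vehicle wells; lower values mean less growth of the strain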
Conditions: growth OD

Measured: normalized growth

CC1=C(CC(=O)O)c2cc(F)ccc2/C1=C\c1ccc(S(C)=O)cc1 (stereo unspecified)
inactive: S. cerevisiae deletion strains, locus YJR075W, strain HOC1, stronger effect = lower value 1 | S. cerevisiae deletion strains, locus YKL009W, strain mrt4, stronger effect = lower value 0.993 | S. cerevisiae deletion strains, locus YKL068W, stronger effect = lower value 1.01 | S. cerevisiae deletion strains, locus YKL085W, strain MDH1 (second series), stronger effect = lower value 1.02 | S. cerevisiae deletion strains, locus YKL085W, strain MDH1, stronger effect = lower value 1.02 | S. cerevisiae deletion strains, locus YKL160W, strain elf1, stronger effect = lower value 1 | S. cerevisiae deletion strains, locus YKL190W, strain CNB1, stronger effect = lower value 1.01 | S. cerevisiae deletion strains, locus YKR001C, strain vps1, stronger effect = lower value 0.997 | S. cerevisiae deletion strains, locus YKR026C, strain gcn3, stronger effect = lower value 1.01 | S. cerevisiae deletion strains, locus YKR091W, strain srl3, stronger effect = lower value 1.02 | S. cerevisiae deletion strains, locus YLL001W, strain dnm1, stronger effect = lower value 0.998 | S. cerevisiae deletion strains, locus YLL026W, stronger effect = lower value 1.03 | S. cerevisiae deletion strains, locus YLL041C, strain sdh2, stronger effect = lower value 1.02 | S. cerevisiae deletion strains, locus YLR027C, strain aat2, stronger effect = lower value 1.02 | S. cerevisiae deletion strains, locus YLR039C, strain RIC1, stronger effect = lower value 1.01 | S. cerevisiae deletion strains, locus YLR058C, strain SHM2, stronger effect = lower value 1 | S. cerevisiae deletion strains, locus YLR102C, strain apc9, stronger effect = lower value 1.02 | S. cerevisiae deletion strains, locus YLR113W, strain HOG1, stronger effect = lower value 1 | S. cerevisiae deletion strains, locus YLR221C, strain rsa3, stronger effect = lower value 0.999 | S. cerevisiae deletion strains, locus YLR258W, strain gsy2, stronger effect = lower value 1.01 | S. cerevisiae deletion strains, locus YLR262C, strain YPT6 (second series), stronger effect = lower value 1.02 | S. cerevisiae deletion strains, locus YLR262C, strain YPT6, stronger effect = lower value 0.995 | S. cerevisiae deletion strains, locus YLR268W, strain sec22, stronger effect = lower value 1.06 | S. cerevisiae deletion strains, locus YLR320W, strain mms22, stronger effect = lower value 1 | S. cerevisiae deletion strains, locus YLR330W, strain CHS5, stronger effect = lower value 1.01 | S. cerevisiae deletion strains, locus YLR342W, strain FKS1 (second series), stronger effect = lower value 1.02 | S. cerevisiae deletion strains, locus YLR342W, strain FKS1, stronger effect = lower value 0.99 | S. cerevisiae deletion strains, locus YLR357W, strain rsc2, stronger effect = lower value 1.05 | S. cerevisiae deletion strains, locus YLR370C, strain arc18, stronger effect = lower value 1.03 | S. cerevisiae deletion strains, locus YLR371W, strain rom2, stronger effect = lower value 1.03 | S. cerevisiae deletion strains, locus YLR384C, strain iki3, stronger effect = lower value 1.02 | S. cerevisiae deletion strains, locus YLR418C, strain cdc73, stronger effect = lower value 1.02 | S. cerevisiae deletion strains, locus YML016C, strain PPZ1, stronger effect = lower value 1 | S. cerevisiae deletion strains, locus YML032C, strain rad52, stronger effect = lower value 1.03 | S. cerevisiae deletion strains, locus YML120C, strain ndi1, stronger effect = lower value 1.03 | S. cerevisiae deletion strains, locus YML124C, strain tub3, stronger effect = lower value 1.01 | S. cerevisiae deletion strains, locus YMR058W, strain fet3, stronger effect = lower value 1.03 | S. cerevisiae deletion strains, locus YMR078C, strain ctf18, stronger effect = lower value 1.01 | S. cerevisiae deletion strains, locus YMR125W, strain sto1, stronger effect = lower value 1.02 | S. cerevisiae deletion strains, locus YMR129W, stronger effect = lower value 1.02 | S. cerevisiae deletion strains, locus YMR205C, strain PFK2, stronger effect = lower value 1.03 | S. cerevisiae deletion strains, locus YMR223W, strain ubp8, stronger effect = lower value 0.995 | S. cerevisiae deletion strains, locus YMR231W, strain pep5, stronger effect = lower value 1.02 | S. cerevisiae deletion strains, locus YMR263W, strain SAP30, stronger effect = lower value 1.01 | S. cerevisiae deletion strains, locus YMR307W, strain GAS1, stronger effect = lower value 1 and 1.02 | S. cerevisiae deletion strains, locus YNL067W, strain RPL9B, stronger effect = lower value 1.01 | S. cerevisiae deletion strains, locus YNL071W, strain lat1, stronger effect = lower value 1.02 | S. cerevisiae deletion strains, locus YNL128W, strain TEP1, stronger effect = lower value 1.03 | S. cerevisiae deletion strains, locus YNL153C, strain GIM3, stronger effect = lower value 1.01 and 1.06 | S. cerevisiae deletion strains, locus YNL175C, strain NOP13, stronger effect = lower value 1.02 | S. cerevisiae deletion strains, locus YNL183C, strain NPR1, stronger effect = lower value 0.946 | S. cerevisiae deletion strains, locus YNL197C, strain WHI3, stronger effect = lower value 1.02 | S. cerevisiae deletion strains, locus YNL209W, strain ssb2, stronger effect = lower value 1.02 | S. cerevisiae deletion strains, locus YNL224C, strain SQS1, stronger effect = lower value 1.02 | S. cerevisiae deletion strains, locus YNL233W, strain BNI4, stronger effect = lower value 1.01 | S. cerevisiae deletion strains, locus YNL248C, strain rpa49, stronger effect = lower value 1 | S. cerevisiae deletion strains, locus YNL250W, strain rad50, stronger effect = lower value 1.01 | S. cerevisiae deletion strains, locus YNL271C, strain bni1, stronger effect = lower value 1.01 | S. cerevisiae deletion strains, locus YNL298W, strain CLA4, stronger effect = lower value 0.991 | S. cerevisiae deletion strains, locus YNL307C, strain MCK1, stronger effect = lower value 1.03 | S. cerevisiae deletion strains, locus YNL322C, strain KRE1 (second series), stronger effect = lower value 1.02 | S. cerevisiae deletion strains, locus YNL322C, strain KRE1, stronger effect = lower value 1.01 | S. cerevisiae deletion strains, locus YNR049C, strain mso1, stronger effect = lower value 1.03 | S. cerevisiae deletion strains, locus YNR052C, strain pop2, stronger effect = lower value 1.02 | S. cerevisiae deletion strains, locus YOL006C, strain TOP1, stronger effect = lower value 0.99 | S. cerevisiae deletion strains, locus YOL012C, strain htz1 1.13 | S. cerevisiae deletion strains, locus YOL147C, strain pex11, stronger effect = lower value 1.02 | S. cerevisiae deletion strains, locus YOR001W, strain rrp6, stronger effect = lower value 1.04 | S. cerevisiae deletion strains, locus YOR061W, strain CKA2, stronger effect = lower value 1 | S. cerevisiae deletion strains, locus YOR069W, strain VPS5, stronger effect = lower value 1.01 | S. cerevisiae deletion strains, locus YOR070C, strain gyp1, stronger effect = lower value 1.01 | S. cerevisiae deletion strains, locus YOR080W, strain dia2, stronger effect = lower value 1.04 | S. cerevisiae deletion strains, locus YOR083W, strain WHI5 (second series), stronger effect = lower value 1.03 | S. cerevisiae deletion strains, locus YOR083W, strain WHI5, stronger effect = lower value 0.986 | S. cerevisiae deletion strains, locus YOR106W, strain vam3, stronger effect = lower value 1.01 | S. cerevisiae deletion strains, locus YOR136W, strain idh2, stronger effect = lower value 1.01 | S. cerevisiae deletion strains, locus YOR144C, strain elg1, stronger effect = lower value 1.02 | S. cerevisiae deletion strains, locus YOR184W, strain ser1, stronger effect = lower value 1.01 | S. cerevisiae deletion strains, locus YOR231W, strain MKK1, stronger effect = lower value 0.975 | S. cerevisiae deletion strains, locus YOR265W, strain rbl2, stronger effect = lower value 1.02 | S. cerevisiae deletion strains, locus YOR270C, strain vph1, stronger effect = lower value 1.04 | S. cerevisiae deletion strains, locus YOR290C, strain snf2, stronger effect = lower value 1.02 | S. cerevisiae deletion strains, locus YOR316C, strain cot1, stronger effect = lower value 1.02 | S. cerevisiae deletion strains, locus YPL051W, strain arl3, stronger effect = lower value 0.996 | S. cerevisiae deletion strains, locus YPL055C, strain LGE1, stronger effect = lower value 0.98 | S. cerevisiae deletion strains, locus YPL078C, strain atp4, stronger effect = lower value 1.01 | S. cerevisiae deletion strains, locus YPL106C, strain sse1, stronger effect = lower value 1.03 | S. cerevisiae deletion strains, locus YPL240C, strain hsp82, stronger effect = lower value 1.02 | S. cerevisiae deletion strains, locus YPL241C, strain CIN2, stronger effect = lower value 1.01 | S. cerevisiae deletion strains, locus YPL256C, strain CLN2, stronger effect = lower value 0.994 | S. cerevisiae deletion strains, locus YPR119W, strain clb2, stronger effect = lower value 1.02 | S. cerevisiae deletion strains, locus YPR141C, strain kar3, stronger effect = lower value 1.02 | S. cerevisiae deletion strains, locus YPR163C, strain tif3, stronger effect = lower value 1.02 | S. cerevisiae deletion strains, locus YPR167C, strain met16, stronger effect = lower value 1.02 | S. cerevisiae deletion strains, strain wtn01, stronger effect = lower value 1.03 | S. cerevisiae strains, strain wild type, stronger effect = lower value 1.01
